Reference: PubChem BioAssay (Tox21)
Where “and” joins values, the source holds several entries; their conditions need not be identical. Identical values can stand only once. Inconclusive results are not listed. Entries that show only a call come without a potency. Calls of active or inactive are those of the source. Calls come from the whole dose curve; as a rule, active = well fitted inhibition curve with a large enough effect in the repeat runs; inconclusive = weak or mixed curves; inactive = no such curve, though single readings can be large or run the other way.

Test: qHTS assay to identify small molecule antagonists of the thyroid receptor (TR) signaling pathway (AID 743065); note: nearly all actives have a fitted effect of over 55% in size
Conditions: GH3.TRE-Luc, T3-stimulated luciferase inhibition, 23.5 h; series mostly up to 70.3 µM
How it was run: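 GH3.TRE-Luc rat pituitary cells carrying two TR response elements driving luciferase were plated for 4 h, given compound plus 1 nM T3 (final), and incubated 23.5 h at 37 C. ONE-Glo luminescence measured reporter inhibition; CellTiter-Fluor fluorescence tracked cytotoxicity.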
Potency is the fitted concentration of half-maximal effect.

**Q.** For `NCCCN1CCN(CCCN)CC1`, which Potency is on record?
**A.** inactive

**Q.** Which Potency does the source give for `CCOC(=O)[C@H](CCc1ccccc1)N[C@@H](C)C(=O)N1Cc2cc(OC)c(OC)cc2C[C@H]1C(=O)O` here?
**A.** inactive

**Q.** For `COc1ccc(S(=O)(=O)Nc2nnc(CC(C)C)s2)cc1`, which Potency is on record?
**A.** inactive

**Q.** For `C[C@]12C(=O)OC(=O)[C@H]1[C@H]1C=C[C@@H]2C1`, which Potency is on record?
**A.** inactive

**Q.** Which Potency does the source give for `COC(C)CCO` (stereo not given) here?
**A.** inactive

**Q.** Which Potency does the source give for `Cc1cc(S(=O)(=O)O)c(N)cc1Cl` here?
**A.** inactive

**Q.** With `OC[C@H]1O[C@@H](O[C@H]2[C@H](O)[C@@H](O)[C@H](O)O[C@@H]2CO)[C@H](O)[C@@H](O)[C@H]1O` as the compound, how does the Potency read?
**A.** inactive

**Q.** For `C=CCc1cc(OC)c(O)c(C(=O)NCCO)c1`, which Potency is on record?
**A.** inactive

**Q.** For `COc1ccccc1OCC(O)COC(N)=O` (stereo not given), which Potency is on record?
**A.** inactive

**Q.** With `OCC(CBr)(CBr)CBr` as the compound, how does the Potency read?
**A.** inactive

**Q.** For `OCCN(CCO)c1ccccc1`, which Potency is on record?
**A.** inactive

**Q.** With `CC(C)C(=O)OC/C=C/c1ccccc1` as the compound, how does the Potency read?
**A.** inactive

**Q.** With `CCOC(=O)NCCC[Si](OCC)(OCC)OCC` as the compound, how does the Potency read?
**A.** inactive

**Q.** Which Potency does the source give for `O=C1C=CC(=O)O1` here?
**A.** inactive

**Q.** For `Oc1ccccc1F`, which Potency is on record?
**A.** inactive

**Q.** For `Nc1cccc(S(=O)(=O)O)c1`, which Potency is on record?
**A.** inactive

**Q.** For `COC(=O)C(C)O` (stereo not given), which Potency is on record?
**A.** inactive

**Q.** For `CC(C)O`, which Potency is on record?
**A.** inactive

**Q.** For `CCCCC1CCC(=O)O1` (stereo not given), which Potency is on record?
**A.** inactive

**Q.** Which Potency does the source give for `CC1(C)O[C@@H]2C[C@H]3[C@@H]4CCC5=CC(=O)CC[C@]5(C)[C@@]4(F)[C@@H](O)C[C@]3(C)[C@]2(C(=O)CCl)O1` here?
**A.** inactive

**Q.** With `FC(F)(F)C(Cl)(Cl)Cl` as the compound, how does the Potency read?
**A.** inactive

**Q.** Which Potency does the source give for `CN(C)Cc1ccccc1` here?
**A.** inactive

**Q.** With `FC(F)(F)c1ccccc1` as the compound, how does the Potency read?
**A.** inactive

**Q.** Which Potency does the source give for `Cc1ncc(CO)c(CN)c1O` here?
**A.** inactive

**Q.** For `CCc1cc(Cl)c(OC)c(C(=O)NC[C@@H]2CCCN2CC)c1O`, which Potency is on record?
**A.** 23.7 µM (active) and 11.4 µM (active) and 11.9 µM (active)
